# Screening results from PubChem.
# SW480 rerep: DNA re-replication induction in SW480 cells; SW480 DNA re-replication, Hoechst DNA content imaging, 48 h; Potency, µM (series often up to 46.1 µM), for the others: top-dose re-replication activation, usual class: activators; 1.8% of 340,000 active; AID 624297; note: potency is the fitted concentration of half-maximal effect; % of control where 0% means no effect; nearly all actives have a fitted effect of over 55% in size
#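 Image-based read-out: total Hoechst fluorescence of nuclei (405 nm excitation, 500-530 nm emission), with hits raising the fraction of high-intensity nuclei. SW480 colon cells incubated 48 hr with compounds at 37 C.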
# Vif-APOBEC3F blk: inhibitors of Vif-A3F interaction. HeLa A3F-eYFP + Vif (tagged APOBEC3F with the HIV-1 protein that degrades it), YFP fluorescence increase. Potency, µM (top dose mostly 46.1 µM), for the others: at the highest dose activity, negative = active. 0.2% of 390,000 active. AID 602313; note: potency is the fitted concentration of half-maximal effect; % of control where 0% means no effect; nearly all actives have a fitted effect of over 65% in size
#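 Fluorescence increase (Ex 488/Em 500-530) after overnight compound treatment at 37 deg C flags inhibition of Vif-driven A3F-eYFP loss in stable HeLa A3F-eYFP/Vif cells seeded overnight beforehand.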
# IL1B secr inh: inhibitors of inflammasome signaling (IL-1 beta secretion). AID 743279. activity change, % at 57.5 µM. THP-1 LPS/ATP IL-1B secretion, AlphaLISA, 16 h; stronger effect = lower value. 4.7% of 360,000 active; in the data active = activity change below about -50%; inconclusive = mostly about -30% to -49%; note: % is set by controls: 0 for no effect and ±100 for the full control effect
#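 Secreted IL-1B measured by AlphaLISA bead assay after 16 h compound exposure of THP-1 cells; compounds (final up to 57.5 uM) added 1 h before LPS (250 ng/mL) and ATP (1.25 mM) stimulation; lower signal means less secretion.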
# MCF10A rerep: DNA re-replication induction in MCF 10a cells | Potency, µM (top dose mostly 46.1 µM), for the others: at the highest dose activity, positive = re-replication, usual class: activators | MCF 10A DNA re-replication, Hoechst nuclear intensity, 48 h | 2.9% of 350,000 active | AID 624296; note: potency is the fitted concentration of half-maximal effect; % of control where 0% means no effect; nearly all actives have a fitted effect of over 50% in size
# Vif-A3G inh: blocks the Vif interaction with human APOBEC3G; Q9HC16; HeLa A3G-eYFP + Vif (tagged APOBEC3G with the HIV-1 protein that degrades it), YFP fluorescence, overnight; Potency, µM (highest dose often 46.1 µM), without a hit: at the highest dose activity, negative = active, usual class: inhibitors; 0.076% of 410,000 active; note: potency is the fitted concentration of half-maximal effect; % is set by controls: 0 for no effect and ±100 for the full control effect; nearly all actives have a fitted effect of over 60% in size
# Target sequence (Q9HC16 whole entry, looked up): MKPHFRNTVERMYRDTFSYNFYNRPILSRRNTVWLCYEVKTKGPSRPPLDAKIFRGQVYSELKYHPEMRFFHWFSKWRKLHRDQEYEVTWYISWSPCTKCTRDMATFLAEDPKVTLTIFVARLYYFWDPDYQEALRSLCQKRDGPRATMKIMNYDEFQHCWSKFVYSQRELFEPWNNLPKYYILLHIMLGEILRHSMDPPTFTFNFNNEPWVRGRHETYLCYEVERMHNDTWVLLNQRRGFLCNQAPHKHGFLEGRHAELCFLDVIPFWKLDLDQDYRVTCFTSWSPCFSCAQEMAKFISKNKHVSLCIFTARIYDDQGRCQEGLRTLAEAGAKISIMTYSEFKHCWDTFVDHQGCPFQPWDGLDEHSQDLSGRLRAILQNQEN
#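 HeLa cells stably expressing Vif and C-terminally eYFP-tagged A3G, seeded overnight at 37 deg C, then exposed to compound by pintool overnight at 37 deg C. Rise in yellow fluorescence (Ex 488/Em 500-530, Acumen) marks blocked Vif-driven A3G degradation.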
# Giardia kill: kills Giardia lamblia; AID 540267; 0.15% of 340,000 active; activity change, % at 7.66 µM, hits read low; Giardia lamblia trophozoite viability; in the data active = activity change below about -80%; inconclusive = between about -30% and that limit;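 note: parasites exposed to compound for two days anaerobically before the ATP read; % is set by controls: 0 for no effect and ±100 for the full control effect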
#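 Luminescence from cellular ATP indicates surviving trophozoites (100 cells/well) following 48 hrs anaerobic compound treatment at 37 deg C; signal develops 15-30 min at room temperature.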
# Active calls of the source: *; ? = inconclusive; nt = no result shown; [ ] = another dose, or the depositor's remark. Rows were chosen to be rich in hits. Some 6.9% of all compounds tested hit in one or more screens of this group. Unless noted, calls come from the whole dose curve; as a rule, active = well fitted curve in the direction sought with a large enough effect; inconclusive = small, poorly fitted or top-dose-only effect, or another doubt; inactive = no such curve, though single readings can be large; an effect the other way counts as inactive or inconclusive.
SMILES,SW480 rerep,Vif-APOBEC3F blk,IL1B secr inh,MCF10A rerep,Vif-A3G inh,Giardia kill
O=C1N=C(N2CCc3ccccc3C2)S/C1=C\c1cccc(O)c1,-8%,8%,-56*,21%,-16%,6
CC(C)c1ccc(N(C(=O)CNC(=O)c2ccco2)C(C(=O)NC2CCCC2)c2cccnc2)cc1 (stereo not given),-1%,-5%,-70*,-4%,1%,23
CCCCn1c(=N)n(CCOc2ccccc2OC)c2ccccc21,nt,9%,nt,nt,9%,nt
Cn1c(=O)cc(SCC(=O)N2CCN(c3ccccc3F)CC2)c2ccc(Cl)cc21,nt,0%,nt,nt,2%,nt
Cc1ncc([N+](=O)[O-])n1CCOC(=O)Nc1ccc([N+](=O)[O-])cc1,-2%,1%,36,7%,0%,-83*
CCC(=O)N1CCc2cc(S(=O)(=O)CCC(=O)N3CCN(c4ccccc4Cl)CC3)ccc21,nt,0%,nt,nt,-2%,nt
CCOc1cc(C(=S)N2CCCCC2)ccc1OS(=O)(=O)c1ccc(Br)cc1,8%,-2%,-15,?,2%,6
COc1cc(NS(C)(=O)=O)ccc1Nc1c2ccccc2nc2ccccc12,0.15µM*,4%,-105*,?,-3%,-13
COc1ccc(-c2nnc(-c3ccc(F)cc3)o2)cc1,-3%,0%,-7,0%,0%,1
O=C1CCCC2=C1C1(CCCCC1)N=C(Nc1nc3ccccc3s1)N2,15%,-9%,27,10µM*,1%,-5
CCOC(=O)Cc1c(C)c2ccc(N(CC)CC)cc2oc1=O,15µM*,-7%,-13,18µM*,-1%,9
CN1CCN(c2ccc(NC(=S)NC(=O)c3cccc4ccccc34)cc2)CC1,?,-7%,-100*,-12%,?,58
CCCS(=O)(=O)NC(=O)C1(C)CCN(C(=O)c2cc(C(C)(C)C)nn2C)C1 (stereo not given),nt,nt,-53*,nt,-3%,nt
CCCCCCn1c(=O)n2n(c1=O)[C@@H]1CN(S(=O)(=O)c3ccc(C)cc3)C[C@]1(O)[C@@H](OC(=O)Nc1cccs1)C2,nt,-24%,-52*,nt,-15%,nt
CC(C)C[C@H](NC(=O)c1nc[nH]c1C(=O)N1CCN(c2ccccc2)CC1)C(=O)OCc1ccccc1,1%[9.22 µM],2%,38,12µM*,0%,0
CCOc1ncccc1C(=O)Nc1ccc(C)c(S(=O)(=O)N2CCCCCC2)c1,-15%,2%,-4,9.2µM*,6%,?
O=C1N=C(N2CCCCC2)S/C1=C\c1ccccc1F,-4%,-6%,-64*,-3%,-7%,-5
COc1ccccc1-c1sc2cc3c(cc2c1C#CC1(O)CCCCC1)OCO3,-4%,?,-29,?,-22%,-13
CCOC(=O)C1CCN(C(=O)CSc2n[nH]c(-c3ccccc3Cl)n2)CC1,nt,11%,nt,nt,3%,nt
CC(=O)c1sc(Nc2ccccc2)nc1C,nt,nt,29,nt,-4%,nt
CCOC(=O)NC(=O)CSc1nc(-c2ccc(C)c(C)c2)cn1-c1ccccc1,10%,1%,-61*,?,-3%,7
Cc1cc([N+](=O)[O-])ccc1NC(=O)Nc1ccccc1F,-4%,9%,-99*,-2%,0%,-10
Cc1nnc(SCC(=O)N2c3ccccc3C(C)(c3ccccc3)CC2(C)C)s1 (stereo not given),6%,-1%,-76*,?,-8%,5
COc1cc(C)c(/C=C(\C#N)C(=O)Nc2cccc(C)c2)cc1C(C)C,-2%,-11%,-7,21µM*,1%,-3
Cc1ccc(NC(=O)CC2Sc3ccccc3NC2=O)c(Br)c1 (stereo not given),nt,-3%,nt,nt,-5%,nt
SMILES,SW480 rerep,Vif-APOBEC3F blk,IL1B secr inh,MCF10A rerep,Vif-A3G inh,Giardia kill
COc1cccc2sc(Nc3nnc(-c4cccs4)o3)nc12,9%,-1%,75,23µM*,-20%,3
Cc1c(-c2ccc(Cl)cc2)oc(=O)c2c(N)n(-c3ccccc3)nc12,0%,5%,0,?,3%,5
Cc1cccc(CN2CCN(CC(=O)NCCCN3CCN(c4ccc(F)cc4)CC3)C2=O)c1,0%,8%,-56*,12%,5%,-23
Cc1ccnc2ccc([N+](=O)[O-])cc12,nt,nt,nt,nt,-5%,nt
CCc1ccc(NC(=O)c2sc(-n3nc(C)c(CCC(C)C)c3C)nc2C)cc1,nt,-11%,nt,nt,0%,nt
NC(=O)c1cc(Br)cc(C2CCCCC2)c1O,22%,20%,-56*,?,-10%,-9
Cc1cccc(NS(=O)(=O)c2ccc(C(=O)NCC3(N4CCCCC4)CCCCC3)cc2)c1C,?,2%,-53*,15%,0%,-20
N#Cc1c(N)n(C2OC(CO)C(O)C2O)c2ncnc(N)c12 (stereo not given),?,?,-102*,0.23µM*,-23%,2
COc1cc2c(O)c3c(c(-c4ccc5c(c4)OCO5)c2cc1OC)C(=O)OC3,23µM*,-7%,-19,?,-30%,-5
Cc1ccc(C(=O)Nc2ccccc2C(=O)O)cc1S(=O)(=O)N1CCCCCC1,nt,0%,nt,nt,0%,nt
COc1cc2c(cc1OC)C(c1cccc([N+](=O)[O-])c1)N(C(=O)c1ccccc1C(=O)O)CC2 (stereo not given),59%,-10%,-58*,-48%,0%,24
O=C(NCc1ccco1)c1ccc2ccccc2n1,-4%,-5%,-16,0%,1%,4
O=C1c2ccccc2C(=O)c2c1cccc2N(CCO)CCO,-12%[1.84 µM],19%,-10,-26%,2%,?
O=S(=O)(c1cccc(C(F)(F)F)c1)N1CCN(c2nc(-c3cccs3)nc3cc(Cl)ccc23)CC1,nt,nt,nt,nt,1%,2
COc1cc(/C=N/OCC(=O)NC23CC4CC(CC(C4)C2)C3)ccc1OCc1ccccc1,?,-3%,-72*,21µM*,0%,-22
COC(=O)C1=C(C)NC(C)=C([N+](=O)[O-])[C@H]1c1ccccc1C(F)(F)F,nt,nt,nt,nt,4%,nt
COc1ccc(Nc2nc(-c3ccc(C)cc3)nc3ccccc23)c(OC)c1,nt,-1%,nt,nt,3%,nt
CC1(C)Cc2c(sc3nn[nH]c(=O)c23)CO1,-1%,0%,11,-5%,-2%,-14
